# This is a sample that favours compounds with a hit; in the whole collection about 4% have one here.
# TRHR PAM: qHTS for Small Molecule Agonists and Allosteric Enhancers of Human TRH Receptor: Primary Screen for Enhancers. Thyrotropin-releasing hormone receptor (Homo sapiens), P34981. TRHR cells, fluo-8 calcium fluorescence, EC20 TRH enhancement. enhancement, % at 2 µM. 360,000 compounds, 0.66% hits. AID 493056, 2011; in the data active = enhancement above about 30%; also: 0% is about no effect
# Target sequence (P34981 whole entry, looked up): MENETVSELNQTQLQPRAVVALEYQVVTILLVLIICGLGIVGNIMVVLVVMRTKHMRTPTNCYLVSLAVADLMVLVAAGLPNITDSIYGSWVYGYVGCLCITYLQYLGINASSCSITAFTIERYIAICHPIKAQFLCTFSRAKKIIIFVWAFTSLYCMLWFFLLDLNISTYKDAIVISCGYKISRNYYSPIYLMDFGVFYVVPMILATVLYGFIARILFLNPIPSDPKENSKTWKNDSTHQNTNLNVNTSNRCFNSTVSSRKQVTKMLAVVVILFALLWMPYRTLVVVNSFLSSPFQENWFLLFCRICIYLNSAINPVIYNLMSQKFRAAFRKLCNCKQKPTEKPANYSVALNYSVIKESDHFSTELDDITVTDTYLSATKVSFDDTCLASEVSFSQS
#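 Enhancer read-out: after compound pinning and an initial kinetic agonist-mode read, an EC20 of TRH (10 nM final) was injected and fluo-8 calcium signal (Ex 480/Em 530) followed at 1 s/cycle for 100 cycles in TRHR-expressing cells.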
# D1 agonist: Allosteric Agonists of the Human D1 Dopamine Receptor: qHTS | D(1A) dopamine receptor (Homo sapiens), P21728 | HEK293 T-REx D1 cells, calcium flux, agonist mode | activation, % at 2 µM | 360,000 compounds, 1% hits | AID 504660, 2011; also: 0% is about no effect
#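 Agonism was scored from calcium flux recorded over 180 s (1 read/s) after pintool compound addition, following a 10-cycle baseline. Cells were inducible force-coupled HEK293 TREx D1, plated overnight at 30 C and loaded with no-wash calcium dye.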
# Glioma ERSR ind: qHTS for Inducers of the Endoplasmic Reticulum Stress Response (ERSR) in Human Glioma: qHTS | U87-MG GRP78 promoter luciferase reporter, 16 h | Potency, µM, for inactives: top-dose activation, actives largely listed as activators | 420,000 compounds, 0.02% hits; active = well fitted activation curve with a large enough effect; also: potency is read from the fitted curve at half-maximal effect; series mostly up to about 76 µM; % of control where 0% means no effect; nearly all actives have a fitted effect of over 35% in size
#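 Stably transfected U87-MG glioma cells carrying a GRP78-based luciferase sensor; 16 h compound incubation. Luminescence end-point read 10 min after Bright-Glo addition at room temperature.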
# D1 antag: Antagonist of Human D 1 Dopamine Receptor: qHTS. HEK293 TREx D1 cells, calcium flux, dopamine EC80; hits give low values. 360,000 compounds, 3.2% hits. activity change, negative = inhibition, % at 10 µM. D(1A) dopamine receptor (Homo sapiens), P21728; in the data active = activity change below about -30%; also: % is scaled to controls: 0 for no effect and ±100 for the full control effect
#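 After overnight tetracycline induction at 30 C, force-coupled D1 HEK293 cells took up a no-wash calcium dye at room temperature. Compounds were added and monitored 180 s, and the response to EC80 dopamine was then recorded.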
# D1 PAM: Potentiators of Human D1 Dopamine Receptor: qHTS; 360,000 compounds, 0.036% hits; D(1A) dopamine receptor (Homo sapiens), P21728; potentiation, % at 10 µM; HEK293 TREx D1 cells, calcium flux, dopamine EC20 potentiation; AID 504651, 2011; in the data active = potentiation above about 30%; also: 0% is about no effect
# TRHR agonist: qHTS for Small Molecule Agonists and Allosteric Enhancers of Human TRH Receptor: Primary Screen for Agonists | activation, % at 2 µM | 360,000 compounds, 0.18% hits | TRHR cells, calcium flux fluo-8, FDSS agonist mode | AID 493084, 2011 | Thyrotropin-releasing hormone receptor (Homo sapiens), P34981; also: 0% is about no effect
#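 In this calcium-flux screen, cells bearing human TRHR are dye-loaded with fluo-8, baselined for 10 cycles, then exposed to library compounds; positive kinetic calcium responses during the agonist phase mark hits, with TRH as control.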
# Starred values were filed as active, the others as inactive; ? = inconclusive; . = no result given; ! = repeats disagree. Rule as the data show it, unless noted: active = activation above about 30%; inactive = the rest.
SMILES,TRHR PAM,D1 agonist,Glioma ERSR ind,D1 antag,D1 PAM,TRHR agonist
N#C/C(=C(/O)CCl)c1nc2ccccc2[nH]1,-5,3,25µM*,-10,0,1
CCCCCCNC(=O)c1cn(CC)c2cc(N3CCN(C)CC3)c(F)cc2c1=O,1,87*,3%,-50*,-13,-1
CCN1C(=O)C(O)(CC(=O)c2c(C)coc2C)c2ccccc21 (stereo not given),-3,0,-3%,-45*,-1,0
CCCc1cc(NCCCN(C)C)n2c(nc3ccccc32)c1C#N,-4,1,0%,-38*,-7,0
CC(=O)c1ccc(NC(=O)C2=CC(c3ccc(C)cc3)=NS(=O)(=O)N2C)cc1,-2,1,-2%,-46*,-1,0
CC(=O)Nc1ccc(OCC(O)CN2CCN(S(=O)(=O)c3ccc(NC(C)=O)cc3)CC2)cc1 (stereo not given),4,3,-2%,-34*,5,0
CCN(CC)CCNC(=O)c1ccc2c(=O)n3nc(Nc4cccc(Cl)c4C)sc3nc2c1,4,2,-6%,-56*,-3,-1
Cc1ccc(NC(=O)Nc2cccs2)cc1,7,11,2%,-13,-4,1
CCN(CC)CCNC(=O)c1cc2c(-c3ccc(Cl)cc3)nn(C)c2s1,6,6,?,8,0,2
Fc1ccccc1CNc1nc(-c2cccnc2)nc2ccccc12,12,1,-5%,-60*,.,4
Cc1cc(OCC(=O)Nc2ccncc2)c(C)cc1Br,-9,20,-2%,-33*,-12,0
COC(=O)c1cccc(-c2cc(Cl)c3c(c2)CC(CNC(=O)c2cccnc2)O3)c1 (stereo not given),.,.,2%,.,.,.
COC(OC)[C@@H](C)[C@H](OC)[C@@H](C)[C@H](OC)c1ccccc1,.,.,-5%,.,.,.
COc1ccc(-c2noc(CCC(=O)NCCCN3CCC(Cc4ccccc4)CC3)n2)cc1,8,56*,-6%,-54*,-10,3
Cc1nc(C)n(CC(=O)NCC2Cc3cc(-c4ccsc4)cc(Cl)c3O2)n1 (stereo not given),.,.,-1%,.,.,.
COc1cc2c(cc1OC)C1=C(C#N)CC/C(=N\S(=O)(=O)c3cccc(Cl)c3)N1CC2,-1,3,-4%,-74*,-10,1
CS(=O)(=O)N(CC(=O)N1CCc2ccccc2C1)c1cccc([N+](=O)[O-])c1,32*,1,-4%,-78*,-4,0
CC1(C(=O)NCc2ccco2)CCN1C(=O)C1(c2ccccc2)CC1 (stereo not given),.,.,13%,.,.,.
CCCCCCCCc1nnc(N)s1,-2,1,-3%,-4,-2,0
CCc1nnc(NC(=O)c2ccccc2NC(=O)C2CCN(C(=O)c3ccco3)CC2)s1,.,.,-3%,.,.,.
CC1Sc2ccc(S(=O)(=O)CCC(=O)N3CCN(c4ccccc4)CC3)cc2NC1=O (stereo not given),-2,3,2%,-11,-7,0
Cc1ccc(-c2cc(C(=O)N3CC4(C)CC3CC(C)(C)C4)no2)cc1 (stereo not given),.,.,-1%,.,.,.
CCC(=O)Nc1ccc(S(=O)(=O)N2CCc3ccccc32)cc1,7,8,-6%,-41*,-8,0
COc1ccc(CC(=O)Nc2cc(S(C)(=O)=O)ccc2Cl)cc1S(=O)(=O)N1CCOCC1,.,.,-1%,.,.,.
O=C(Nc1ccc2c(c1)OCCO2)N1CCN(c2ccccc2)CC1,2,6,11%,-46*,-9,0
NS(=O)(=O)OCCCc1ccccc1,1,1,-6%,-37*,-3,0

# Screening data (PubChem)
